# Assay outcomes deposited in PubChem by several laboratories.
# ADAM17 inh: inhibitors of human ADAM17; P78536; recombinant ADAM17, EDANS/DABCYL FRET peptide cleavage; inhibition, % at 6.95 µM; hit rate 0.83% among 370,000;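 active = inhibition above the mean of compounds lying between control limits plus 3 SD, set per campaign, cut at about 8.5% in these data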;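 note: 0% = DMSO-only wells as the low control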
# Target sequence (P78536 215-824 limits assumed): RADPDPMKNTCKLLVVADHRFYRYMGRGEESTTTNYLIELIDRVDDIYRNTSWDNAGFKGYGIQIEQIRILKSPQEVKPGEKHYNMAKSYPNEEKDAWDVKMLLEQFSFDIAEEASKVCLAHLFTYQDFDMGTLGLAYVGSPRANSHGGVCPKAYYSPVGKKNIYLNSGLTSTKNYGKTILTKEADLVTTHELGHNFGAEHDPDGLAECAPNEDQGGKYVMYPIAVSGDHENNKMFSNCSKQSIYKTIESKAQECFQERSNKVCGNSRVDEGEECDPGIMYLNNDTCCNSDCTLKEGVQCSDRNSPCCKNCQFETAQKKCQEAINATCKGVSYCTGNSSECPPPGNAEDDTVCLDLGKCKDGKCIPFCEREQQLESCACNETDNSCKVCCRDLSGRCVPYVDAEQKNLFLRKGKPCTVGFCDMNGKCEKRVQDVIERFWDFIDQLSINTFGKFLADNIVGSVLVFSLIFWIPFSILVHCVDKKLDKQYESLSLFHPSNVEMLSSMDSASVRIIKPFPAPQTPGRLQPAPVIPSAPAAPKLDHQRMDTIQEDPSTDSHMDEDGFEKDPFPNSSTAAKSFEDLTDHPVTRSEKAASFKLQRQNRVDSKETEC
# GC-B act: GC-B (human) receptor activation; HEK293-GC-B cells, CNP EC30, cGMP TR-FRET; 0% at EC30 CNP, 100% saturating CNP; activation, % at 10 µM; hit rate 0.11% among 370,000; AID 1920062;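 active = activation at 10 µM reaching about 35% in either raw or pattern-adjusted values, limit read from the data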
# FAS-TE inh: blocks the thioesterase domain of human fatty acid synthase. P49327. recombinant FAS-TE, OMFH fluorogenic substrate, fluorescence endpoint. inhibition, % at 15 µM. hit rate 0.67% among 360,000;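 active = compounds whose normalised, plate-corrected inhibition of enzyme fluorescence in the single-dose primary screen is 50% or more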;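 note: 0% = DMSO with enzyme and 100% = substrate without enzyme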
# ADAM10 inh: inhibitors of human ADAM10; AID 720582; recombinant ADAM10, EDANS/DABCYL FRET peptide cleavage, 3 h; hit rate 0.62% among 370,000; inhibition, % at 7 µM; O14672;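 active = inhibition above a per-campaign cutoff equal to the mean of compounds falling between control-based bounds plus 3 SD, cut at about 20% in these data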;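 note: 0% = DMSO wells while the 100% control is not disclosed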
# GC-A act: GC-A (human) enzyme activation; P16066; HEK293 GC-A cells, cGMP TR-FRET, EC30 ANP; 0% at EC30 ANP, 100% saturating ANP; activation, % at 10 µM; hit rate 0.14% among 370,000; in the data active = activation above about 40%
# FAS-TE conf: confirmation of human fatty acid synthase thioesterase inhibitors; inhibition, % at 15 µM; hit rate 45% among 2,300; recombinant FAS-TE, OMFH fluorogenic substrate, fluorescence; shares compounds with FAS-TE inh; AID 624325;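 active = compounds inhibiting the enzyme by at least 50% at 15 µM in any one of the replicates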;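 note: 0% = enzyme with DMSO only and 100% = wells lacking enzyme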
# An asterisk follows results filed as active; nt = not tested or not shown. Hits are enriched below; roughly 2% of the tested compounds scored in any of these assays.
SMILES,ADAM17 inh,GC-B act,FAS-TE inh,ADAM10 inh,GC-A act,FAS-TE conf
O=C(Nc1ccccc1)C1=C(c2ccccc2)S(=O)(=O)CCS1(=O)=O,2,9,80*,-6,10,37
O=C(COC(=O)c1cc([N+](=O)[O-])ccc1N1CCOCC1)Nc1ccccc1OC(F)F,-3,31,74*,-2,22,79*
O=C(c1ccc2c(c1)OCO2)N1CCC2(CC1)Oc1ccc(F)cc1C(=O)C21CC(c2ccccc2)=NO1 (centres undefined),4,0,67*,12,-6,19
Cc1occc1C(=O)N/N=C/C1=C(N2CCOCC2)C(=C\c2ccc(Cl)cc2)/CC1,2,-5,1,0,-1,nt
COC(=O)[C@]12C[C@H](CC(=O)NCCc3ccccc3OC)C(=O)N(Cc3ccc4c(c3)OCO4)C1=C[C@H](C(C)C)O[C@@H]2C1CC1,4,-13,nt,3,-8,nt
Cc1cccc(C)c1NC(=O)C1(C)CSCC(=O)N1CC(C)C (centres undefined),-2,-4,nt,-5,2,nt
O=c1oc(-c2ccco2)nc2sc3c(c12)CCCC3,-5,-9,66*,-3,-6,24
COc1cc(CNc2ccc3[nH]c(=O)[nH]c3c2)ccc1OCc1ccccc1C,-23,-11,6,-63,-6,nt
Cc1csc(NC(=O)C2CCN(S(=O)(=O)c3ccc4c(c3)oc(=O)n4C)CC2)n1,2,-2,59*,5,0,68*
CCOC1=C2CN(S(=O)(=O)c3ccc(C)cc3)[C@@H](c3ccccc3)C[C@H]2[C@H]2C(=O)N(c3ccccc3)C(=O)[C@H]2C1,0,1,69*,2,-1,9
CCOC(=O)c1c(NC(=O)CSc2nc3cccnc3n2C)sc(C(C)=O)c1C,nt,nt,80*,nt,nt,45
COC(=O)C1CCN(C(=O)COC(=O)c2cc([N+](=O)[O-])ccc2N2CCOCC2)CC1,-1,1,69*,-7,3,71*
COc1cccc(-c2cc3nc(C)c(C)c(N4CCN(Cc5ccco5)CC4)n3n2)c1,-6,-8,nt,-26,0,nt
CCCC1CCC2(CC1)CCC2OC(=S)NCc1cccc(OC)c1 (centres undefined),-1,2,nt,3,-5,nt
Cc1ccc(-n2c(Cc3cccs3)nnc2SCc2ccc([N+](=O)[O-])cc2)cc1,4,-12,nt,9,-16,nt
CC#CCN1c2ccccc2[C@]23C[C@@H](C(=O)OC)N(C(=O)c4cc(C)oc4C)C2=NC(C(=O)OC)=C(C(=O)OC)[C@H]13,0,-18,59*,0,-7,19
COC(=O)[C@@H]1N=C(c2ccc(OC)cc2)O[C@]12C(=O)N(Cc1cn(Cc3ccccc3)nn1)c1cccc(Cl)c12,5,7,nt,16,-3,nt
COc1ccc(NC(=O)CN(C)C(=O)c2ccc(S(=O)(=O)N3CCOCC3)cc2)cc1,-2,1,-6,-2,1,nt
COc1ccc(-n2cc(C(=O)Nc3cc([N+](=O)[O-])ccc3OC)c3ccccc3c2=O)cc1,-1,-1,55*,2,1,20
CC(C)n1nnnc1C1(C)Cn2nccc2C(=O)N1Cc1cccc(C(F)(F)F)c1 (centres undefined),2,3,nt,5,2,nt
CSC(=Nc1ccccc1)N=C(SCc1ccccc1)N(C)C,-5,-6,84*,-6,-18,90*
Cc1ccc(Cn2c(SCC(=O)N3CC(=O)Nc4ccccc43)nc3ccccc3c2=O)cc1,8.9*,2,53*,16,0,23
O=C(/C=C/c1cccc([N+](=O)[O-])c1)NCc1ccccc1,3,1,44,-3,4,nt
COc1cc(/C=N/NC(=O)c2cc(-c3ccccc3)nc3ccccc23)ccc1O,1,-2,10,8,0,nt
COc1ccc(NC(=O)N(C)C[C@H]2OCCCC[C@H](C)Oc3ccc(NC(=O)Nc4ccc5c(c4)OCO5)cc3C(=O)N([C@@H](C)CO)C[C@@H]2C)cc1,8,12,29,18,2,nt
SMILES,ADAM17 inh,GC-B act,FAS-TE inh,ADAM10 inh,GC-A act,FAS-TE conf
COc1ccccc1-c1cc(SC)c(C#N)c(=O)o1,-4,-1,55*,-20,6,47*
CCOC(=O)[C@]12CCCC3=C1N(CCC3)C(=O)[C@@H](CC(=O)NCC1CCCCC1)C2,0,3,nt,-1,1,nt
O=C1OCCC1Sc1nnnn1-c1ccccc1 (centres undefined),-4,1,-15,-3,-2,nt
O=C(CCCn1c(SCc2ccccc2F)nc2ccccc2c1=O)NCC1CCCO1 (centres undefined),-4,2,4,7,-11,nt
COc1ccc(-c2csc(NC(=O)c3ccccc3NS(=O)(=O)c3ccc(C)cc3)n2)cc1,-15,1,56*,-17,-2,49*
CCOC(=O)c1c(NC(=O)CSc2nnc(-c3ccccc3C)n2C)sc(C(C)=O)c1C,2,-11,59*,2,-25,68*
Cc1ccc(SCc2cc(=O)[nH]c(/N=C(\N)Nc3cccc4ccccc34)n2)cc1,0,4,58*,1,-6,4
CCOC1=C2CN(S(=O)(=O)c3ccccc3)[C@H](c3ccccc3)C[C@H]2n2c(=O)n(-c3ccccc3)c(=O)n2C1,-3,-3,80*,0,-2,13
COc1ccc(CCNC(=O)C23CN(Cc4ccccc4)CC2C(c2cccc([N+](=O)[O-])c2)=NO3)cc1 (centres undefined),0,-1,38,6,1,nt
Cc1cccc(NC(=O)CSc2nc3c(oc4ccccc43)c(=O)n2-c2ccccc2)c1,6,-7,57*,8,1,35*
CCOc1cc(/C=N/Nc2nc(N3CCCCC3)nc(N3CCCCC3)n2)ccc1OC(=O)c1ccco1,-1,-1,71*,-8,-2,2
Cc1ccc(C(=O)N/C(=C/c2ccc(-c3ccc([N+](=O)[O-])cc3)o2)C(=O)NCCCN(C)C)cc1,0,-7,57*,1,-3,56*
CC(C)Cn1c(N)c(C(=O)COC(=O)c2cc(-c3ccccc3)nc3ccccc23)c(=O)n(C)c1=O,0,-4,51*,-1,-4,14
CC(=O)O[C@H]1[C@H](OC(C)=O)C[C@]2(OC(C)=O)C[C@H]1OC2=O,-8,-4,nt,-4,0,nt
Cc1ccc2c(c1)[C@H]1[C@H](CO2)[C@H](c2ccccc2)[C@]2(C)C(=O)Nc3cc(F)c(F)cc3C(=O)N12,5,-8,76*,12,-8,21
CCOC(=O)c1c(-c2ccccc2)csc1NC(=O)CSc1nc(C)cc(C)n1,3,7,12,18,6,nt
CC(=O)N1CCN(C(=O)CN2C(=O)CC(C)(C)S(=O)(=O)c3ccccc32)CC1,-2,-4,nt,-13,1,nt
